Most compounds without a hit are left out; they make up all but 3.5% or so of the library.
ATG4B inh: ATG4B (human) cysteine protease inhibition; 340,000 compounds, 0.51% hits; Q9Y4P1; AID 504462; ATG4B cleavage of LC3-PLA2, NBD-HPC fluorescence, 1 h; inhibition, % at 8.33 µM; in the data active means inhibition above about 40%
Target sequence (Q9Y4P1 whole entry, looked up): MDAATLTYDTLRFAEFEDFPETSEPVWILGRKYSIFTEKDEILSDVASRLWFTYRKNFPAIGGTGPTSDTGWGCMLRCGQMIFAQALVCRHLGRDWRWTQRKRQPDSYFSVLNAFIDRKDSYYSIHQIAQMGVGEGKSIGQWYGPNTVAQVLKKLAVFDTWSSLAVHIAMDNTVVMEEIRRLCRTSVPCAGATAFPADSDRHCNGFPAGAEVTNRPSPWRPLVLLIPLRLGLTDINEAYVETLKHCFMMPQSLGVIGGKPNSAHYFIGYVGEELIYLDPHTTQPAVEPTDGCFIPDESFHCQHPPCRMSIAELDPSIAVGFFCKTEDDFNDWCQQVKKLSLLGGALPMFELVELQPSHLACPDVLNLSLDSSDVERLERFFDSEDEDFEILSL
Myeloid diff MLP: myeloid differentiation induction; ER-HoxA9 myeloid progenitors, lysozyme-GFP differentiation, flow cytometry; calls only at 10 µM; 360,000 compounds, 1% hits;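 active means normalized GFP-positive differentiation at or above the plate's own cutoff, the solvent-only control mean plus 3 SD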;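 further: cells exposed to compound for four days before flow analysis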
M1 ag: agonists of human M1 muscarinic receptor; P11229; CHO-K1 hM1, Fluo-8 calcium fluorescence, agonist mode; 0% DMSO, 100% acetylcholine EC100; activation, % at 3 µM; 360,000 compounds, 0.33% hits;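 active means activation above the run's mean compound activation plus 3 SD, cut at about 16% in these data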;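 further: peak over basal fluorescence ratio within a 140 s kinetic read after compound addition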
M1 antag: antagonists of human M1 muscarinic receptor; P11229; CHO-K1 hM1, Fluo-8 calcium fluorescence, ACh EC80 antagonist; inhibition, % at 3 µM; 360,000 compounds, 1.3% hits;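 active means percent inhibition above its own plate's cutoff, namely the mean of that plate's compound wells plus 3 SD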;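 further: peak over basal fluorescence ratio during 140 s after agonist addition; 0% = ACh EC80 plus DMSO and 100% = DMSO alone without agonist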
SKN-1 block: blocks SKN-1 activity in C. elegans; inhibition, % at 21.8 µM; AID 624304; C. elegans VP596 Pgst-4::GFP/RFP ratio, acrylamide-induced, 24 h; 360,000 compounds, 0.49% hits;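 active means interference check ratio from 0.5 to 1.5 plus GFP to RFP signal ratio inhibition reaching or exceeding a fixed threshold, cut at about 30% in these data, passing the limit was not always enough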
CHRM1 PAM: positive allosteric modulators of human M1 muscarinic receptor. CHO-K1 hM1, Fluo-8 calcium fluorescence, ACh EC20; 0% = ACh EC20, 100% = maximal ACh. 360,000 compounds, 0.088% hits. activation, % at 3 µM. P11229; in the data active means activation above about 19%, passing the limit was not always enough
* = called active by the depositor; i = inactive; ? = inconclusive; nt = no result shown; + = active, no number.

SMILES	ATG4B inh	Myeloid diff MLP	M1 ag	M1 antag	SKN-1 block	CHRM1 PAM
O=C(CSc1nnc(Cc2ccccc2)n1-c1cccc(Cl)c1)N1CCOCC1	-11	i	-3	-9	-8	8
CC(C)(C)c1ccc(OC(=O)N2CCOCC2)cc1	-4	+	2	-12	-7	11
CCOc1ccccc1NC(=O)C(C)N1C(=O)c2ccccc2S1(=O)=O (stereo not drawn)	-3	i	-2	9	-9	2
Cc1sc2nc(SCC(=O)N3CC(C)OC(C)C3)n(C)c(=O)c2c1C (stereo not drawn)	1	i	-5	17	0	-9
Cc1ccsc1C(=O)NCc1ccccc1Cl	2	i	-5	7	-4	0
O=C(c1cc(-c2cccc(Cl)c2)on1)N1CCc2ccccc2C1	5	+	1	-7	-9	13
COc1cc(C=NCc2ccccc2)ccc1O	nt	i	-3	-2	5	2
COc1cccc(NC(=O)Nc2nnc([C@@H]3C[C@H](O)[C@@H](CO)O3)s2)c1	nt	i	-4	-6	13	5
Fc1ccc(Nc2ccc3ccccc3n2)c(F)c1	-1	i	-14	-3	20	-1
Cc1cccc(C(C)C)c1NC(=O)CN1C(=O)NC(Cc2ccccc2)C1=O (stereo not drawn)	0	i	-1	-3	-1	10
COC(C[C@@H]1O[C@H]1C(=O)COCc1ccccc1)OC	3	i	3	-22	-11	30*
CC(=O)Nc1cccc(-c2ccnc3c2CC(C)(C(=O)Nc2ccc4c(c2)OCO4)O3)c1 (stereo not drawn)	nt	nt	5	-6	8	19
COc1ccc(-c2cn3cc(C(F)(F)F)cc(Cl)c3n2)cc1	3	+	-8	-5	34	6
CC(C)CNC(=O)COC(=O)C1c2ccccc2Oc2ccccc21	6	i	-5	-13	3	13
COc1ccc(S(=O)(=O)N2CCC(N3CCN(Cc4ccccc4)CC3)CC2)cc1	-4	i	-13	84*	-2	-35
COc1ccccc1/C=C/CN1CCCC(CO)(CCc2ccccc2)C1 (stereo not drawn)	-5	i	-8	19	0	-18
COc1ccc(NC(=O)CCS(=O)(=O)c2ccc(Cl)cc2)cc1	-10	+	-1	1	-16	2
O=C(NCC(c1cccs1)N1CCOCC1)c1ccc(Cl)nc1 (stereo not drawn)	-22	i	-2	-13	11	14
CC1(C)CC(NC(=O)N2c3ccccc3Sc3ccccc32)CC(C)(C)N1	6	i	-8	50*	12	-24
COc1cc(C(=O)NNC(=S)NC(=O)/C=C/c2ccccc2)cc(OC)c1OC	-13	i	23*	-2	-18	4
OCC1(CCc2ccccc2)CCCN(C/C=C/c2ccccc2)C1 (stereo not drawn)	-3	i	-9	35*	17	-25
Cc1cc(C)n(C(CC(=O)N2CCc3ccccc3C2)C(=O)O)n1 (stereo not drawn)	0	+	-1	-2	-28	5
COc1ccc(CN2CCNC(=O)C2CC(=O)N2CCCCO2)cc1OC (stereo not drawn)	-1	i	-3	2	4	-3
COC(=O)c1sccc1NC(=O)c1ccc(C)cc1	3	i	-3	-15	8	14
CCOC(=O)C1CCCN(CCC(=O)Nc2cccc(F)c2)C1 (stereo not drawn)	-10	i	7	9	-1	-13
SMILES	ATG4B inh	Myeloid diff MLP	M1 ag	M1 antag	SKN-1 block	CHRM1 PAM
Cc1nnc(N2CCCC(C(=O)NCc3ccc(OC(C)C)cc3)C2)c2nn(-c3ccccc3)c(C)c12 (stereo not drawn)	8	i	-6	41*	-12	-20
COCCNc1nc2c(c(=O)n(Cc3cccc(Cl)c3)c(=O)n2C)n1C	1	+	-4	-10	9	3
COc1ccc(/C=N/OCC(=O)NCc2cccs2)c(OC)c1	5	i	-8	3	8	36*
O=C(O)c1ccc(N=Cc2c(O)ccc3oc4c(c23)CCCC4)cc1	4	i	-4	-8	11	5
Cn1c(=O)n(Cc2ccc(F)cc2)c(=O)c2c1nc1n2CCN1Cc1ccco1	3	i	-4	7	0	0
O=c1ccn(Cc2ccccc2)c(SCc2ccccc2)n1	-4	i	0	-17	0	17
CCOC(=O)c1oc2ccc(S(=O)(=O)n3nc(-c4ccccc4)cc3N)cc2c1C	-15	+	-2	2	-2	0
Clc1ccc(C2[C@H]3CN(CC4CCCCC4)[C@H](c4ccccc4)C34CC2(c2ccccc2)C4)cn1 (stereo partly drawn)	6	i	-1	-4	22	14
CCCN1C(=O)S/C(=C/c2ccc(N3CCOCC3)o2)C1=O	-18	?	18*	7	-1	-4
CCCC(=O)Nc1nc2ccc(OCC)cc2s1	-7	i	0	-11	23	15
CCOCCCNC(=O)Cn1nc(Cc2ccncc2)c2ccccc2c1=O	1	i	-4	-16	9	12
COc1cc(/C=N/N(C)C)cc(Br)c1O	11	i	-1	-24	-11	23*
O=c1ccc2cc(S(=O)(=O)N3CCN(c4cc(Cl)ccc4Cl)CC3)ccc2o1	-2	i	-5	-6	13	3
CCCCCNCc1ccc(Br)cc1	4	i	7	5	-4	3
O=C1CCCN1CCCNc1nc(NCc2ccccc2)nc2ccsc12	nt	i	92*	101*	0	-33
CC(c1ccccc1)n1c(N2CCNCC2)nc2c1c(=O)[nH]c(=O)n2C (stereo not drawn)	-1	i	1	69*	27	3
Fc1ccc2[nH]c3c(N4CCN(c5ccccc5)CC4)ncnc3c2c1	26	i	7	54*	19	-18
O=c1[nH]c2cc(Cl)c(Br)cc2o1	5	i	4	-7	35*	3
O=C(NCC(=O)N1CCN(Cc2ccccc2)CC1)c1ccccc1Cl	nt	i	0	-4	-5	3
O=C(Nc1ccc(OCC(F)(F)C(F)F)c(C(F)(F)F)c1)c1ccc(Cl)cc1	8	i	1	36*	32	-23
CN(C)c1ccc(NC(=O)N2CCOCC2)cc1	6	i	-1	10	-5	30*
CCc1nonc1NC(=O)COc1cc(C)c(Cl)c(C)c1	9	i	-1	8	11	-10
